# Measured values published in PubChem BioAssay AID1159580 (chemical genetic matrix, 2015).
# Out of some 5,500 compounds screened, about 2,000 (36%) were called active. Roughly 18% stayed inconclusive and do not appear here. The list shows a part of the results. Values without a mark were called inactive. No stated cut-off is given here; in the data, active means normalized growth mostly below about 0.91 (no sharp cut-off); inconclusive means no clear call, values can overlap the other calls; inactive means mostly above about 0.92.
# Assay: chemical genetic growth profiling, strain panel (AID 1159580);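 further: tested at 20 µM; growth read once vehicle control cultures reached saturation at 30 °C; 1 = growth at the plate median or of vehicle wells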
# Details: S. cerevisiae deletion strains, growth OD
# [1] = locus YAR019C, strain CDC15, stronger effect = lower value
# [2] = locus YBL105C, strain PKC1, stronger effect = lower value
# [3] = locus YBR135W, strain CKS1, stronger effect = lower value
# [4] = locus YBR136W, strain MEC1, stronger effect = lower value
# [5] = locus YBR160W, strain CDC28, stronger effect = lower value
# [6] = locus YDL017W, strain CDC7, stronger effect = lower value
# [7] = locus YDL028C, strain MPS1, stronger effect = lower value
# [8] = locus YDL101C, strain DUN1, stronger effect = lower value
# [9] = locus YDL108W, strain KIN28, stronger effect = lower value
# [10] = locus YDL132W, strain cdc53, stronger effect = lower value
# [11] = locus YDL214C, strain PRR2, stronger effect = lower value
# [12] = locus YDR052C, strain DBF4, stronger effect = lower value
# [13] = locus YDR054C, strain cdc34, stronger effect = lower value
# [14] = locus YDR226W, strain ADK1, stronger effect = lower value
# [15] = locus YDR477W, strain SNF1, stronger effect = lower value
# [16] = locus YER123W, strain YCK3, stronger effect = lower value
# [17] = locus YER133W, strain GLC7, stronger effect = lower value
# [18] = locus YFL009W, strain cdc4, stronger effect = lower value
# [19] = locus YFL029C, strain CAK1, stronger effect = lower value
# [20] = locus YFR003C, strain YPI1, stronger effect = lower value
# [21] = locus YFR019W, strain FAB1, stronger effect = lower value
# [22] = locus YFR028C, strain CDC14, stronger effect = lower value
# [23] = locus YGR040W, strain KSS1, stronger effect = lower value
# [24] = locus YGR052W, strain FMP48, stronger effect = lower value
# [25] = locus YGR092W, strain DBF2, stronger effect = lower value
# [26] = locus YHR079C, strain IRE1, stronger effect = lower value
# [27] = locus YHR082C, strain KSP1, stronger effect = lower value
# [28] = locus YHR205W, strain SCH9, stronger effect = lower value
# [29] = locus YIL147C, strain SLN1, stronger effect = lower value
# [30] = locus YJL095W, strain BCK1, stronger effect = lower value
# [31] = locus YJL128C, strain PBS2, stronger effect = lower value
# [32] = locus YJL157C, strain FAR1, stronger effect = lower value
# [33] = locus YJR016C, strain ILV3, stronger effect = lower value
# [34] = locus YJR066W, strain TOR1 (second series), stronger effect = lower value
# [35] = locus YJR066W, strain TOR1, stronger effect = lower value
# [36] = locus YKL048C, strain ELM1, stronger effect = lower value
# [37] = locus YKL067W, strain YNK1, stronger effect = lower value
# [38] = locus YKL101W, strain HSL1, stronger effect = lower value
# [39] = locus YKL193C, strain SDS22, stronger effect = lower value
# [40] = locus YKL203C, strain TOR2, stronger effect = lower value
# [41] = locus YLR113W, strain HOG1, stronger effect = lower value
# [42] = locus YLR133W, strain CKI1, stronger effect = lower value
# [43] = locus YLR403W, strain SFP1, stronger effect = lower value
# [44] = locus YML070W, strain DAK1, stronger effect = lower value
# [45] = locus YMR001C, strain CDC5, stronger effect = lower value
# [46] = locus YMR205C, strain PFK2 (second series), stronger effect = lower value
# [47] = locus YMR277W, strain FCP1, stronger effect = lower value
# [48] = locus YNL006W, strain LST8, stronger effect = lower value
# [49] = locus YNL020C, strain ARK1, stronger effect = lower value
# [50] = locus YNL161W, strain CBK1, stronger effect = lower value
# [51] = locus YNL183C, strain NPR1, stronger effect = lower value
# [52] = locus YNL207W, strain RIO2, stronger effect = lower value
# [53] = locus YNL222W, strain SSU72, stronger effect = lower value
# [54] = locus YNL307C, strain MCK1 (second series), stronger effect = lower value
# [55] = locus YOL078W, strain AVO1, stronger effect = lower value
# [56] = locus YOL136C, strain PFK27, stronger effect = lower value
# [57] = locus YOR061W, strain CKA2, stronger effect = lower value
# [58] = locus YOR119C, strain RIO1, stronger effect = lower value
# [59] = locus YOR231W, strain MKK1, stronger effect = lower value
# [60] = locus YOR329C, strain SCD5, stronger effect = lower value
# [61] = locus YPL031C, strain PHO85, stronger effect = lower value
# [62] = locus YPL153C, strain RAD53, stronger effect = lower value
# [63] = locus YPL204W, strain HRR25, stronger effect = lower value
# [64] = locus YPL209C, strain IPL1, stronger effect = lower value
# [65] = locus YPL256C, strain CLN2, stronger effect = lower value
# [66] = locus YPR025C, strain CCL1, stronger effect = lower value
# [67] = locus YPR106W, strain ISR1, stronger effect = lower value
# [68] = locus YPR111W, strain DBF20, stronger effect = lower value
# [69] = strain NNK1, stronger effect = lower value
# [70] = strain TSCII, stronger effect = lower value
compound,measurement,setting,value
CC(C)(C)c1csc(NNC(=O)c2ccc(Cl)cc2)n1,normalized growth,[1],0.978
same,normalized growth,[2],0.979
same,normalized growth,[3],0.954
same,normalized growth,[4],0.981
same,normalized growth,[5],0.966
same,normalized growth,[6],0.978
same,normalized growth,[7],0.98
same,normalized growth,[8],0.968
same,normalized growth,[9],0.974
same,normalized growth,[10],0.968
same,normalized growth,[11],0.884
same,normalized growth,[12],0.984
same,normalized growth,[13],0.958
same,normalized growth,[14],0.975
same,normalized growth,[15],0.925
same,normalized growth,[16],0.795
same,normalized growth,[17],0.913
same,normalized growth,[18],0.966
same,normalized growth,[19],0.963
same,normalized growth,[20],0.982
same,normalized growth,[21],0.92
same,normalized growth,[22],0.96
same,normalized growth,[23],0.883
same,normalized growth,[24],0.923
same,normalized growth,[25],0.871
same,normalized growth,[26],0.891
same,normalized growth,[27],0.911
same,normalized growth,[28],0.882
same,normalized growth,[29],0.984
same,normalized growth,[30],0.863
same,normalized growth,[31],0.921
same,normalized growth,[32],0.885
same,normalized growth,[33],0.964
same,normalized growth,[34],0.946
same,normalized growth,[35],0.904
same,normalized growth,[36],0.892
same,normalized growth,[37],0.885
same,normalized growth,[38],0.829
same,normalized growth,[39],0.967
same,normalized growth,[40],0.958
same,normalized growth,[41],0.756 (active)
same,normalized growth,[42],0.872
same,normalized growth,[43],0.861
same,normalized growth,[44],0.814
same,normalized growth,[45],0.974
same,normalized growth,[46],0.872
same,normalized growth,[47],0.975
same,normalized growth,[48],0.982
same,normalized growth,[49],0.884
same,normalized growth,[50],0.969
same,normalized growth,[51],0.837
same,normalized growth,[52],0.96
same,normalized growth,[53],0.963
same,normalized growth,[54],0.899
same,normalized growth,[55],0.962
same,normalized growth,[56],0.868
same,normalized growth,[57],0.899
same,normalized growth,[58],0.967
same,normalized growth,[59],0.812
same,normalized growth,[60],0.97
same,normalized growth,[61],0.912
same,normalized growth,[62],0.895
same,normalized growth,[63],0.914
same,normalized growth,[64],0.966
same,normalized growth,[65],0.769 (active)
same,normalized growth,[66],0.964
same,normalized growth,[67],0.954
same,normalized growth,[68],0.949
same,normalized growth,[69],0.957
same,normalized growth,[70],0.969
CC(C)(C)c1cc2nc(C(F)(F)F)cc(NNC(=O)c3ccc(Cl)cc3)n2n1,normalized growth,[1],0.978
same,normalized growth,[2],0.994
same,normalized growth,[3],0.977
same,normalized growth,[4],0.989
same,normalized growth,[5],0.978
same,normalized growth,[6],0.996
same,normalized growth,[7],0.984
same,normalized growth,[8],0.991
same,normalized growth,[9],0.981
same,normalized growth,[10],0.974
same,normalized growth,[11],1.01
same,normalized growth,[12],0.989
same,normalized growth,[13],0.978
same,normalized growth,[14],0.982
same,normalized growth,[15],1.03
same,normalized growth,[16],0.999
same,normalized growth,[17],1.03
same,normalized growth,[18],0.981
same,normalized growth,[19],0.981
same,normalized growth,[20],0.992
same,normalized growth,[21],0.966
same,normalized growth,[22],0.979
same,normalized growth,[23],1.01
same,normalized growth,[24],1.12
same,normalized growth,[25],0.952
same,normalized growth,"locus YHR030C, strain SLT2, stronger effect = lower value",1.04
same,normalized growth,[26],0.989
same,normalized growth,[27],1.06
same,normalized growth,[28],0.99
same,normalized growth,[29],0.983
same,normalized growth,[30],0.991
same,normalized growth,[31],0.961
same,normalized growth,[32],1.02
same,normalized growth,[33],0.977
same,normalized growth,[34],0.991
same,normalized growth,[35],1.05
same,normalized growth,[36],0.986
same,normalized growth,[37],1
same,normalized growth,[38],1.01
same,normalized growth,[39],0.977
same,normalized growth,[40],1.07
same,normalized growth,[41],0.983
same,normalized growth,[42],0.995
same,normalized growth,[43],0.991
same,normalized growth,[44],1
same,normalized growth,[45],0.994
same,normalized growth,[46],1
same,normalized growth,[47],0.973
same,normalized growth,[48],0.988
same,normalized growth,[49],1.01
same,normalized growth,[50],0.991
same,normalized growth,[51],0.988
same,normalized growth,[52],0.981
same,normalized growth,[53],0.975
same,normalized growth,[54],1
same,normalized growth,[55],0.98
same,normalized growth,[56],1.01
same,normalized growth,[57],0.995
same,normalized growth,[58],1.11
same,normalized growth,[59],0.988
same,normalized growth,[60],0.997
same,normalized growth,[61],1.03
same,normalized growth,[62],1.03
same,normalized growth,[63],1.05
same,normalized growth,[64],0.988
same,normalized growth,[65],0.994
same,normalized growth,[66],0.988
same,normalized growth,[67],0.988
same,normalized growth,[68],0.976
same,normalized growth,[69],0.983
same,normalized growth,[70],0.984
